# About 21,000 targets were measured; listed, in parts, are those with the largest changes and a random draw of the rest.
# Target: XPOT_O43592_877_HIVPACFLAPLK (UniProt O43592)
# Experiment: probe-labelled cysteine peptide fold change vs DMSO (competition) (log2 fold change); higher = less target engagement (more negative = stronger competition)
# Conditions: THP-1, incubation time: 4 h
# 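Further: competitive chemoproteomic profiling in live THP-1 cells with an iodoacetamide desthiobiotin (IA-DTB) probe, comparing probe-labelled peptide intensities in compound-treated cells against DMSO-treated controls.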
# UniProt O43592, sequence (O43592 whole entry, looked up): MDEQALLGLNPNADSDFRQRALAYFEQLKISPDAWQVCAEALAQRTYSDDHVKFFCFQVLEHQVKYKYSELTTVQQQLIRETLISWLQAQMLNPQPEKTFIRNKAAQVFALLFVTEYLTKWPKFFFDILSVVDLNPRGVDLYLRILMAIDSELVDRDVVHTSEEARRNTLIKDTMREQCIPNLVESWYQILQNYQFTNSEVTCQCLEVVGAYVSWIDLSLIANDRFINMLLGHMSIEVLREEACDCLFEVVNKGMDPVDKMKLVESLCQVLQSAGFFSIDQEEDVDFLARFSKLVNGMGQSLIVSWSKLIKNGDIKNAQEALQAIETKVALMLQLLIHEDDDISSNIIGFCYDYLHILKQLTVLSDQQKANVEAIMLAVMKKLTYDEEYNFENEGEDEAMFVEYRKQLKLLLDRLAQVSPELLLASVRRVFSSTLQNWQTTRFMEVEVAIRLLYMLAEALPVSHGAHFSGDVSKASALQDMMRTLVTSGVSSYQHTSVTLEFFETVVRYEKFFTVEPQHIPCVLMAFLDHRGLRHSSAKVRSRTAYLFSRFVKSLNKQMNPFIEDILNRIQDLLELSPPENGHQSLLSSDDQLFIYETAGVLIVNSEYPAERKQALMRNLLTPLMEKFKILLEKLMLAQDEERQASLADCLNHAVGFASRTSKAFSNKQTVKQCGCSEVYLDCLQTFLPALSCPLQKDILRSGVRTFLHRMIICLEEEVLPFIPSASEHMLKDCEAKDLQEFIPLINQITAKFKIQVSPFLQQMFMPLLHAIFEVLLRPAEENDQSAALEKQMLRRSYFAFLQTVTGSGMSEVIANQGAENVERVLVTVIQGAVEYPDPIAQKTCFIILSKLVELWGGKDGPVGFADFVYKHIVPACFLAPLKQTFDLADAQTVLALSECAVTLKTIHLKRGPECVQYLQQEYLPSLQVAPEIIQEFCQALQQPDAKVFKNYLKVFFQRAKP
structure (smiles),measurement,setting,value
CC1Cc2ccccc2N1C(=O)C1CCCN(C(=O)CCl)C1 (mixture of isomers) [TRIM25 ligand 11 (diastereomer mixture)],probe-labelled cysteine peptide fold change,10 µM,0.0433
same,probe-labelled cysteine peptide fold change,50 µM,0.0734

# Source: the supplement of paper PMC12067093, “Discovery and optimisation of a covalent ligand for TRIM25 and its application to targeted protein ubiquitination” (Chemical Science, 2025)
